Screening data deposited in PubChem by The Scripps Research Institute Molecular Screening Center.
This is a sample that favours compounds with a hit; in the whole collection about 5.7% have one here.
DAX1 inh-1 = inhibitors of DAX1 repression of SF-1 activated StAR promoter; AID 652010; hit rate 1.1% among 370,000; inhibition, % at 6.8 µM; HEK293T StAR-luciferase reporter, SF-1/DAX-1 repression relief;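 active = inhibition above the mean over all tested compounds plus 3 SD, cut at about 3.6% in these data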;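 note: 0% = DAX-1 cells with DMSO and 100% = cells lacking DAX-1 with DMSO; higher inhibition means more luminescence from relief of DAX-1 repression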
hcDAF12 agonist = activates DAF-12 receptor from parasite H. contortus. HEK293 hcDAF-12 lit1-tk-luc reporter, luminescence; 0% DMSO, 100% Δ7-dafachronic acid. activation, % at 6.8 µM. hit rate 1.4% among 370,000. AID 652067;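 active = activation above the mean of all tested compounds plus 3 SD, cut at about 5.5% in these data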;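 note: 100% = response to 3 µM Δ7-dafachronic acid high control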
DAX1 inh-2 = NR0B1 (DAX1) inhibition | hit rate 0.99% among 340,000 | HEK293 Gal4-DAX1 luciferase reporter, luminescence | P51843 | inhibition, % at 6.75 µM;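 active = inhibition above the mean over all tested compounds plus 3 SD, cut at about 4.2% in these data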;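 note: 0% = DAX1-transfected cells with DMSO and 100% = empty-vector control cells with DMSO; inhibition shows as a rise in luminescence from relieved DAX1 repression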
Target sequence (P51843 207-470 limits assumed): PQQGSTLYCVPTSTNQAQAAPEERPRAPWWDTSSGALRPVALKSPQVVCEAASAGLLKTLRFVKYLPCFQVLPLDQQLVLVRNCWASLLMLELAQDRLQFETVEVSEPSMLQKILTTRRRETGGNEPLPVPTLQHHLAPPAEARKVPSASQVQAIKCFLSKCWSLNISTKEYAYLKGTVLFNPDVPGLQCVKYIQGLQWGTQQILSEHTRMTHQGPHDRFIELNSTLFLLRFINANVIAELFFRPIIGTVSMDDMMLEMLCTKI
hgDAF-12 ag = agonists of H. glycines DAF-12 nuclear receptor. activation, % at 6.8 µM. HEK293 GAL4-hgDAF12 UAS-luciferase reporter, agonist luminescence; normalized to butyrate control. AID 687014. hit rate 1.8% among 370,000;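 active = activation above a cutoff set at the mean of all screened compounds plus 3 SD, cut at about 10% in these data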;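 note: 0% = DMSO wells and 100% = sodium butyrate wells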
ssDAF12 agonist = activates DAF-12 receptor from parasite S. stercoralis. activation, % at 6.8 µM. HEK293 ssDAF-12/GRIP1 lit1-tk-luc reporter, luminescence; % of 3 µM dafachronic acid response. hit rate 1% among 370,000. AID 652126;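 active = activation above the mean over all tested compounds plus 3 SD, cut at about 0.9% in these data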;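 note: 0% = DMSO-only wells and 100% = 3 µM delta7-dafachronic acid wells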
AHR activator = activates the human aryl hydrocarbon receptor; P35869; AHR-responsive luciferase reporter cells, luminescence; activation, % at 5 µM; hit rate 2.5% among 320,000; AID 2796; in the data active = activation above about 47%;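 note: 0% = vehicle wells and 100% = reference agonist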
Active calls of the source: *; nt = no result given.

SMILES	DAX1 inh-1	hcDAF12 agonist	DAX1 inh-2	hgDAF-12 ag	ssDAF12 agonist	AHR activator
CC1=Nn2c(nnc2-c2cc(-c3ccccc3)n[nH]2)SC1	0.1	2.1	0.5	-0.2	-0.3	78.9*
Cc1nn(-c2ccc(Cl)cc2)c(=O)c2c(C)noc12	-0.2	0.0	2.8	-2.5	-1.5	78.1*
Cc1ccnc(NC(=O)C2CC(=O)N(Cc3ccccc3)C2)c1 (centres undefined)	4.3*	2.7	1.2	4.8	-0.4	-0.7
C#CCOCCOCCOCCNc1nc(N2CCN(C(=O)Cn3cc(CCCCN)nn3)CC2)nc(N2CCN(C(=O)[C@H](C)n3cc(CCC(=O)O)nn3)CC2)n1	0.1	-0.2	1.0	-0.2	-1.0	nt
O=C(CCS(=O)(=O)c1cccs1)NC1CCCCCC1	0.8	1.4	1.8	12.1*	-0.3	17.0
COc1cc(NC(=O)c2cccc(Cl)c2)c(OC)cc1NC(=O)CN1CCOCC1	-0.6	-3.2	-1.6	-1.1	-1.5	63.1*
Cn1c(=O)c2c(nc(CN3CCOCC3)n2CCc2ccccc2)n(C)c1=O	-0.3	-1.0	2.6	-1.8	-0.8	18.2
Cn1c(-c2cccs2)nc2ccccc21	2.2	2.4	0.3	11.4*	-0.2	1.2
O=C(CNC(=O)c1ccco1)Nc1cccc(Cl)c1	0.0	5.8*	0.2	1.3	0.2	18.4
COc1ccccc1CCc1nnc(CCC(=O)N(C)Cc2ccncc2C)o1	-0.6	-0.9	-1.7	-0.7	-1.6	5.3
Cc1cc(Cl)ccc1C(O)c1ncc(-c2ccccc2Cl)[nH]1 (centres undefined)	0.5	-1.0	nt	-0.6	-1.8	nt
COc1cc(-c2cc(=O)c3ccccc3o2)ccc1O	3.1	2.7	2.1	9.7	-1.1	77.4*
COc1ccc(/C(C)=N/NC(=S)NCc2ccco2)cc1	-0.7	-1.7	0.0	1.9	-0.5	62.7*
CCN(CC)C(=O)c1cc(-c2ccccc2OC)on1	0.4	1.2	0.4	5.6	-1.0	47.9*
O=C(O)c1cccc(N2C(=O)c3cccc4cccc(c34)C2=O)c1	0.3	-0.1	3.9	0.5	-0.9	nt
Nc1cc(=O)[nH]c(SCC(=O)Nc2ccc(S(=O)(=O)N3CCCC3)cc2)n1	-0.9	-0.2	4.3*	8.8	-1.5	0.3
CCCN1C(=O)/C(=C/c2ccc(C)o2)NC1=S	nt	nt	nt	nt	nt	2.5
Cc1ccc(O)c(NC(=O)c2onc(C)c2Cl)c1	0.3	6.0*	2.8	4.2	1.8*	72.2*
O=C(NC1CCCC1)C1CCCN(S(=O)(=O)c2cnc[nH]2)C1 (centres undefined)	-0.7	-0.5	0.3	-1.7	-1.3	-0.5
Cc1[nH]c2ccccc2c1Cc1nnc(SCC(N)=O)o1	1.0	5.1	4.7*	2.8	-1.4	15.0
Cc1cccc(C(=O)NNC(=O)c2cc3cc4ccccc4nc3s2)c1	-0.2	-0.8	0.4	-0.3	-1.1	74.4*
O=c1[nH]c(SCc2nc3ccccc3c(=O)n2-c2ccccc2)nc2ccccc12	0.0	3.5	0.7	-0.3	-0.3	55.4*
CC(C)CC(CO)N1CCN(C(=O)c2ccc(Cl)c(Cl)c2)CCC1=O (centres undefined)	-0.4	0.8	-0.2	-0.9	-1.1	2.6
Cc1cc(OCC(=O)NC(C)(C)C)ccc1Cl	0.9	0.8	0.3	11.5*	-1.0	1.9
O=c1cc(-c2cccc(F)c2)oc2ccccc12	0.6	1.3	0.9	5.3	-0.8	nt
SMILES	DAX1 inh-1	hcDAF12 agonist	DAX1 inh-2	hgDAF-12 ag	ssDAF12 agonist	AHR activator
O=C(NCc1ccccc1)c1cc(-c2ccco2)on1	0.4	0.8	-0.2	2.4	-0.5	0.1
O=C(CCc1ccccc1)Nc1ccc2c(c1)OCCO2	2.4	3.4	2.1	11.8*	0.3	22.2
Cc1cc2c(NC(=O)CCCC(=O)O)cccc2nn1	-0.2	0.4	-0.4	3.1	0.1	-1.1
CC(C)(C)c1ccc(COC(=O)Nc2ccc(F)cc2)cc1	0.1	0.5	-0.6	2.5	-0.6	1.7
CCCOC1CCCN(C(=O)CCc2nnc(Cc3cccc(C)c3)o2)C1 (centres undefined)	0.8	2.7	3.1	10.7*	-0.8	3.8
Cc1cc(C)cc(N2CC(O)=C(c3nc4ccccc4c(=O)[nH]3)C2=N)c1	0.0	0.6	0.3	-3.5	-0.6	-8.2
Cn1cccc1C(=O)NNC(=O)c1ccccc1Br	3.4	1.1	2.3	5.7	0.2	9.6
